# HT1080-NT tox – kills 2HG-producing HT-1080-NT fibrosarcoma cells | HT-1080-NT fibrosarcoma viability, CellTiter-Glo ATP luminescence, 48 h | Potency, µM (titrated, usually from 46.1 µM), for the others: at the top dose activity, negative = less viability, usual class: cytotoxic | AID 686970 | hit rate 1.6% among 360,000;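 note: NT is the 2HG producing partner of a matched IDH1 knockdown line; potency is the fitted concentration of half-maximal effect; 0% = DMSO-treated cells and -100% = media-only wells without cells; nearly all actives have a fitted effect of over 55% in size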
#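 Luminescent CellTiter-Glo readout after 48 hours of compound exposure at 37 degrees C defined viability of HT-1080-NT cells. Activity was normalized to DMSO wells and cell-free media wells; concentration-response curves were fitted and assigned curve classes.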
# DT40 TDP1 CPT – growth inhibition of DT40 Tdp1-/-;hTDP1 cells with camptothecin (screen for TDP1 inhibitors); chicken DT40 Tdp1-/-;hTDP1 cells + 20 nM CPT, ATP luminescence, 48 h; Potency, µM (top dose mostly 46.2 µM), inactives show at the top dose activity change, negative = growth inhibition, usual class: inhibitors; hit rate 12% among 420,000; AID 686979; note: potency is the fitted concentration of half-maximal effect; nearly all actives have a fitted effect of over 55% in size
#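 Chicken DT40 Tdp1-/- cells stably complemented with human TDP1 were seeded at 400 cells/well in medium containing 20 nM camptothecin, exposed to pin-transferred compounds, and grown at 37 °C for at least 48 hr. Viability was read as ATP luminescence.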
# 12-LOX inh – blocks human arachidonate 12S-lipoxygenase. P18054. purified 12hLO, xylenol orange hydroperoxide absorbance. Potency, µM (titrated, usually from 108 µM), for inactives: at the top dose activity change, negative = inhibition, hits mostly inhibitors. hit rate 1.1% among 580,000. AID 1671190; note: potency is the fitted concentration of half-maximal effect
# Target sequence (P18054 whole entry, looked up): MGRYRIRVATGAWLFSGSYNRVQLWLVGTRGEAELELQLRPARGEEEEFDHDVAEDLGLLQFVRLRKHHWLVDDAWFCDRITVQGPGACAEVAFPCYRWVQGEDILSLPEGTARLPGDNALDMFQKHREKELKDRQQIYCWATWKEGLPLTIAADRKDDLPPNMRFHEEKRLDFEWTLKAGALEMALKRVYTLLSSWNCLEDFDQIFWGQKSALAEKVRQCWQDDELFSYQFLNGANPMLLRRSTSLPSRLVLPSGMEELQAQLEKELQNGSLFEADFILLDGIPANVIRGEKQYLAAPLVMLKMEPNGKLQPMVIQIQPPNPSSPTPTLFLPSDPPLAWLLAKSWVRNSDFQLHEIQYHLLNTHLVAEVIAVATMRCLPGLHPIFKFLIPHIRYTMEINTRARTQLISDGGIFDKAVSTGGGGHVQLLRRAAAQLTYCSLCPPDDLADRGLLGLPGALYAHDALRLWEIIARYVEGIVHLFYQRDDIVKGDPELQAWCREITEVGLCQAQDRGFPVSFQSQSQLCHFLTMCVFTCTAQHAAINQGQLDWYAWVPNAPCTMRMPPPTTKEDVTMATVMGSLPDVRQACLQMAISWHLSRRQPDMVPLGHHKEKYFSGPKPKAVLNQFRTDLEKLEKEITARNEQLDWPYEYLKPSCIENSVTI
#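 Purified human 12hLO at 150 nM in 25 mM Hepes, 0.01% Triton X-100, pH 7.0, preincubated 15 min at room temperature with compound. Reaction started with 40 uM arachidonic acid, 30 min at room temperature. Hydroperoxide measured by Fe-xylenol orange, 573/405 nm absorbance ratio.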
# TDP1 cell noCPT – qHTS for Inhibitors of human tyrosyl-DNA phosphodiesterase 1 (TDP1): qHTS in cells in absence of CPT; Potency, µM (doses to about 46.2 µM), inactives show at the highest dose activity change, negative = growth inhibition, most hits filed as inhibitors; DT40 Tdp1-/- hTDP1 cells, no CPT, ATP luminescence, 48 h; hit rate 15% among 420,000; AID 686978, 2013; note: potency is the fitted concentration of half-maximal effect; nearly all actives have a fitted effect of over 55% in size
#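 Luminescent ATP content (CellTiter-Glo) served as the growth readout. Knockout chicken DT40 cells expressing human TDP1 were exposed to compounds without camptothecin for a minimum 48 hr at 37 °C.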
# HT1080 IDH1KD tx – HT-1080 IDH1 knockdown cell toxicity (counter line); hit rate 2% among 360,000; AID 686971; Potency, µM (top dose mostly 46.1 µM), without a hit: at the highest dose activity, negative = toxicity, most hits filed as cytotoxic; HT-1080 IDH1 knockdown viability, ATP luminescence, 48 h;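 note: potency is the fitted concentration of half-maximal effect; 0% = DMSO wells and -100% = cell-free medium wells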
#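 After a 2 h attachment period, IDH1KD HT-1080 cells took pin-transferred compound for 48 h at 37 °C; ATP-based luminescence after 10 min room-temperature reagent incubation reported viability.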
# IL-1B inflam inh – inflammasome signaling inhibition, IL-1 beta readout. THP-1 LPS/ATP IL-1B secretion, AlphaLISA, 16 h; active compounds read low. activity change, % at 57.5 µM. hit rate 4.7% among 360,000. AID 743279; in the data active = activity change below about -50%; inconclusive = mostly about -30% to -49%
#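 Secreted IL-1B measured by AlphaLISA bead assay after 16 h compound exposure of THP-1 cells; compounds (final up to 57.5 uM) added 1 h before LPS (250 ng/mL) and ATP (1.25 mM) stimulation; lower signal means less secretion.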
# An asterisk follows results filed as active; i = inactive; u = inconclusive; x = no result given; [ ] = another dose, or the depositor's remark. Only a selection was taken, and hits are over-represented in it overall. Unless noted, calls come from the whole dose curve; as a rule, active = well fitted curve in the direction sought with a large enough effect; inconclusive = small, poorly fitted or top-dose-only effect, or another doubt; inactive = no such curve, though single readings can be large; an effect the other way counts as inactive or inconclusive. Unless noted, % is set by controls: 0 for no effect and ±100 for the full control effect.
SMILES,HT1080-NT tox,DT40 TDP1 CPT,12-LOX inh,TDP1 cell noCPT,HT1080 IDH1KD tx,IL-1B inflam inh
CCOc1ncccc1C(=O)NNC(=O)c1csc(N2CCOCC2)n1,-13%,26µM*,15%,u,-22%,-30
O=C(CSc1ncccc1C(=O)Oc1ccccc1Cl)Nc1ccc(C(F)(F)F)cc1Cl,x,u,-22%,23µM*,x,x
CCOc1cc(C(=O)Nc2ccc3c(c2)OCO3)ccc1OC(F)F,-11%,15µM*,7%,11µM*,-14%,-65*
COc1ccc2[nH]c3c(c2c1)CCN1C(=O)C(CC(=O)NCC24CC5CC(CC(C5)C2)C4)C[C@H](C(=O)N2CCOCC2)[C@@]31CCC1CCCC1 (stereo partly drawn),10%,u,u,u,8%,-62*
COC(=O)C1=C(C)N(C)C(=O)NC1c1ccccc1 (stereo not drawn),9%,10%,172%,5%,11%,16
Cn1nc(-c2ccc(OCC(=O)Nc3ccc(F)cc3)cc2)c2ccccc2c1=O,x,x,1%,x,x,x
O=C(CCc1ncc(-c2ccccc2F)o1)Nc1ccc(Cl)cc1F,x,x,19%,x,x,x
CC(C)C(CCNCc1ccccn1)c1ccc(Cl)cc1 (stereo not drawn),-19%,u,-4%,13µM*,u,x
Cc1cc(Nc2cc(F)ccc2C)nc(-n2nc(C)cc2C)n1,x,5.2µM*,-20%,5.2µM*,x,x
CCCN1C(=O)c2cc(C(=O)Nc3ccc(OC)cc3OC)ccc2C1Nc1ccc(OC)cc1OC (stereo not drawn),-1%,23µM*,-1%,u,2%,-13
COC(=O)C(C)N(C(=O)c1ccc(Cl)cc1)c1c(C)cccc1C (stereo not drawn),6%,15µM*,9%,u,-1%,5
Cc1ccc(CNC(=O)C2(C)CCCCC(=O)N2)o1 (stereo not drawn),x,x,28%,x,x,x
C/C(=N\OCC(=O)NC12CC3CC(CC(C3)C1)C2)c1cc2ccccc2o1,u,21µM*,-13%,u,u,-91*
CC(=O)Nc1ccccc1C(=O)C(=O)Nc1cccc(Br)c1,-24%,-28%,1%,18µM*,-22%,-1
O=C(CSc1ccccn1)Nc1ccc2c(c1)CCC2,6%,-11%,-8%,-19%,3%,-2
CCCCOCCCNC(=S)Nc1ccc(S(=O)(=O)N2CCOCC2)cc1,-12%,u,-16%,u,0%,0
CNC(=O)C1CCC(Cn2c(=O)c3sccc3n(CC(=O)Nc3ccc(C)c(C)c3)c2=O)CC1 (stereo not drawn),x,9.2µM*,u,9.2µM*,x,x
COC(=O)[C@]12C[C@H](CC(=O)N3CCN(C(=O)c4ccco4)CC3)C(=O)N(Cc3ccc4c(c3)OCO4)C1=C[C@H](C(C)(C)C)O[C@@H]2C,x,x,0%,x,x,x
COc1cc(Nc2ncnc3onc(-c4ccc(Cl)cc4)c23)cc(OC)c1,x,u,-14%,21µM*,x,x
Cc1csc(NC(=O)Cc2coc3cc(C)c(C(C)C)cc23)n1,u,13µM*,u,16µM*,23µM*,u
Cc1cc2nnc(SCC(=O)NCc3cccs3)n2c2ccccc12,13%,0%,-7%,4%,11%,0
COc1ccc(C(=O)Nc2sc3c(c2C(N)=O)CCCC3)cc1OC,x,x,231%,x,x,x
O=[N+]([O-])c1cc(S(=O)(=O)NCCCN2CCOCC2)ccc1Cl,0%,3%,-20%,-18%,-4%,-64*
CCOc1ccc(-n2c(SC)nc3c(c2=O)SCC3)cc1,0%,-23%,u,-28%,-4%,7
COC(=O)N/N=C/c1cn(CCOc2cccc(OC)c2)c2ccccc12,-18%,u,0%,21µM*,0%,-8
SMILES,HT1080-NT tox,DT40 TDP1 CPT,12-LOX inh,TDP1 cell noCPT,HT1080 IDH1KD tx,IL-1B inflam inh
O=C(O)c1ccc(C(=O)C(=O)c2ccccc2)cc1,8%,2%,0%,16%,9%,28
CN1C[C@H](NC2CCOCC2)CCC[C@@H](C(=O)NCc2cc(F)cc(F)c2)CC1=O,x,x,1%[176 µM],x,x,x
O=C([C@H]1CCC[C@H](O)C1)N(CCc1ccc(Cl)cc1)Cc1cccnc1,x,x,40%,x,x,x
CCN(c1ccccc1)S(=O)(=O)c1ccc(C(=O)Nc2nnc(CSC)o2)cc1,-17%,u,-7%,9.2µM*,u,69
Cc1nc(SCC(=O)NCC2CCCO2)c2c3c(sc2n1)CCCC3 (stereo not drawn),-3%,u,33%,u,-1%,-1
Cc1cccc(C)c1NC(=O)C(=O)NCC1CCCN1S(=O)(=O)c1cccs1 (stereo not drawn),1%,u,-4%,12µM*,0%,27
COc1ccc(S(=O)(=O)N(C)[C@H]2C[C@H]3c4cc(-c5ccccc5)ccc4CCN3C(=O)[C@H]2[C@H](C)O)cc1,u,u,u,21µM*,u,-29
CCN1CCc2c(C#N)c(N3CCCCC3)nc(NCc3ccccc3)c2C1,u,21µM*,u,16µM*,u,-24
CCN(CC)S(=O)(=O)c1ccc(CNC(=O)c2nn(C)c(=O)c3ccccc23)cc1,x,x,-13%,x,x,x
Cc1cc(C)n(Cc2ccccc2Cl)n1,11%,9%,u,-18%,1%,0
CCCCCCCc1ccc(-c2nnc(-c3ccccc3Br)o2)cc1,x,x,15%,x,x,x
Cc1csc(NC(=O)COc2ccc3c(C)cc(=O)oc3c2)n1,-28%,-9%,10%,-7%,-25%,0
Cc1noc(Cn2cnc3c(Cl)cc(Cl)cc3c2=O)n1,x,x,2%,x,x,x
Cc1cccc(N(CC(O)Cn2c3ccccc3c3ccccc32)S(=O)(=O)c2ccc(F)cc2)c1 (stereo not drawn),x,21µM*,-24%,8.2µM*,x,x
COc1ccc(C2CC2/C(=N/O)c2ccccn2)cc1 (stereo not drawn),-16%,13µM*,-1%,u,-5%,2
O=C(Nc1ccc(C(=O)N2CCCCC2)cc1)c1ccc([N+](=O)[O-])cc1,7%,-1%,i,u,5%,-11
COc1ccc(C2Cn3nnc(-c4noc(-c5ccccc5OC)n4)c3CO2)cc1 (stereo not drawn),x,x,16%,x,x,x
O=C1CCC[C@@H]2[C@@H](Cc3ccccc3)[C@@H](Nc3ccccc3)C[C@@H]3CCN1[C@@H]32,x,u,x,11µM*,x,x
COc1ccc(-c2nc3ccc(C)cn3c2Cc2ccccc2)cc1OC,u,18µM*,u,23µM*,u,u
CCOc1ccc(C(=O)Nc2ccc3c(c2)OCCO3)cc1[N+](=O)[O-],11%,17%,-5%,-14%,4%,-58*
CCOc1cc(C(=O)Nc2ccc(F)cc2)cc(Br)c1OC,-16%,-21%,-26%,u,-4%,-25

# Screens as filed in PubChem BioAssay.
